Data as given in PubChem BioAssay (NCATS).
Values joined by “and” are separate entries in the source; they are usually repeats but may differ in a detail not shown here. Identical values can stand only once. Inconclusive results are not listed. Active and inactive are the calls of the source. Unless noted, calls come from the whole dose curve; as a rule, active = well fitted curve in the direction sought with a large enough effect; inconclusive = small, poorly fitted or top-dose-only effect, or another doubt; inactive = no such curve, though single readings can be large; an effect the other way counts as inactive or inconclusive.

How the values were obtained:
[1] = Primary qHTS for inhibitors of La Crosse Virus (LACV) - induced cell death in SH-SY5Y cells (AID 1508616);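 note: top concentration of the series differs between compounds; higher means more rescue of cells from virus-induced death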
In short: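 Protection against LACV-induced cell death is scored in SH-SY5Y cells exposed to compounds and virus (0.01 MOI) for 6 days. Data normalized to virus-infected DMSO wells and virus-free DMSO wells.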

[2] = biological target: Calcium and integrin-binding protein 1 (Homo sapiens) (UniProt Q99828); assay: Primary qHTS for Identification of Calcium Integrin Binding Protein 1 (CIB1) Competitor (AID 1508620);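 note: GST tagged CIB1 binding a fluorescein labelled alphaIIb integrin peptide tracer; top concentration of the series differs between compounds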
In short: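 Fluorescence polarization competition: GST-tagged CIB1 (1 uM final) preincubated with compound 15 min at room temperature, then FITC-labelled alphaIIb peptide (100 nM final) added. After 15 min at room temperature, polarization read at Ex 480/Em 540.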

[3] = Primary qHTS for small molecule stabilizers of the endoplasmic reticulum resident proteome: Secreted ER Calcium Modulated Protein (SERCaMP) assay (AID 1508630)
In short: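 GLuc-SERCaMP-expressing SH-SY5Y cells, pretreated 16 h with compound, are challenged with thapsigargin to empty ER calcium stores; after 4 h, coelenterazine is added directly to the medium and luminescence is imaged.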

[4] = A High-Content qHTS Against Drug Library for the Identification of Small Molecules that Inhibit DYT1 Early Onset Primary Dystonia-Associated Cell Pathology (AID 1645839; calls by dose curve)
In short: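 Flp-In T-REx 293 cells with tetracycline-inducible EGFP-delE hTOR1A (WT EGFP-hTOR1A as reference), 800 cells/well; compound added with tetracycline, 48 h at 37 C. Fixed, permeabilized cells imaged; %pathology (punctate TorsinA) primary, cell count counterscreen.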

[5] = biological target: Cytochrome P450 2D6 (Homo sapiens) (UniProt P10635); assay: Cytochrome P450 family 2 subfamily D member 6 (CYP2D6) small molecule antagonists: luciferase biochemical (cell-free) qHTS assay (AID 1645840; active = well fitted curve in the direction sought with a large enough effect in the repeat runs; an effect the other way counts as inactive or inconclusive; note: nearly all actives have a fitted effect of over 55% in size; note: potency is the fitted concentration of half-maximal effect)
In short: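 P450-Glo luminescent screen: recombinant CYP2D6 enzyme–proluciferin substrate mix preincubated with compound 10 min at room temperature, then NADPH regeneration added for 1 h at room temperature. Detection reagent added for 20 min; luciferin light read as relative luminescence units.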

[6] = Primary qHTS to identify inhibitors of SARS-CoV-2 cell entry (AID 1645846; calls by dose curve; note: nearly all actives have a fitted effect of over 45% in size); details: activity change, negative = inhibition: at 57.1 µM (top of the series) unless noted
In short: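 Using luciferase-reporting pseudoviruses carrying Wuhan-Hu-1 spike, the screen tracks entry into stably ACE2-expressing cells over 48 hr. Activity is expressed relative to spike particles versus particles lacking any fusion protein.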

[7] = biological target: Cytochrome P450 2C9 (Homo sapiens) (UniProt P11712); assay: Cytochrome P450 family 2 subfamily C member 9 (CYP2C9) small molecule antagonists: luciferase biochemical (cell-free) qHTS assay (AID 1645842; active = well fitted curve in the direction sought with a large enough effect in the repeat runs; an effect the other way counts as inactive or inconclusive; note: nearly all actives have a fitted effect of over 55% in size; note: potency is the fitted concentration of half-maximal effect)
In short: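 Luminescence, after 20 min with luciferin detection reagent, reflected CYP2C9 turnover during a 1 h NADPH-driven reaction at 37C. Enzyme-substrate mix contained 0.4% bovine serum albumin and was preincubated with compound 10 min at room temperature.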

[8] = Primary qHTS for inhibitors of nuclear receptor binding SET domain protein 2 (NSD2) in an isogenic RCH-ACV NSD2 p.E1099K mutant (9B) (AID 1645876); note: nearly all actives have a fitted effect of over 70% in size; note: potency is the fitted concentration of half-maximal effect
[9] = Primary qHTS for inhibitors of nuclear receptor binding SET domain protein 2 (NSD2) in an RCH-ACV wild type WT cells (2C) (AID 1645877); note: nearly all actives have a fitted effect of over 70% in size; note: potency is the fitted concentration of half-maximal effect
[10] = Cytotoxicity counterscreen for inhibitors of SARS-CoV-2 cell entry (AID 1645845; calls by dose curve; note: nearly all actives have a fitted effect of over 50% in size)
In short: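 HEK293-ACE2 cells (Expi293F stably expressing human ACE2) seeded overnight, then compound for 1 h plus 48 h at 37C. Viability as ATP content by luminescence; normalized to wells with cells and media-only wells.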

Chain of Calcium and integrin-binding protein 1 (Homo sapiens) (Q99828 whole entry, looked up): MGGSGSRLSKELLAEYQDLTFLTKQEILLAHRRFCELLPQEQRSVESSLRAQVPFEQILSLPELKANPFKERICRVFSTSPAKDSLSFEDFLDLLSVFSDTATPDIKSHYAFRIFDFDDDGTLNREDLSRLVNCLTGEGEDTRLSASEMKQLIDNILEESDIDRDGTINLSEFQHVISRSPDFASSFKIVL
Chain of Cytochrome P450 2C9 (Homo sapiens) (P11712 whole entry, looked up): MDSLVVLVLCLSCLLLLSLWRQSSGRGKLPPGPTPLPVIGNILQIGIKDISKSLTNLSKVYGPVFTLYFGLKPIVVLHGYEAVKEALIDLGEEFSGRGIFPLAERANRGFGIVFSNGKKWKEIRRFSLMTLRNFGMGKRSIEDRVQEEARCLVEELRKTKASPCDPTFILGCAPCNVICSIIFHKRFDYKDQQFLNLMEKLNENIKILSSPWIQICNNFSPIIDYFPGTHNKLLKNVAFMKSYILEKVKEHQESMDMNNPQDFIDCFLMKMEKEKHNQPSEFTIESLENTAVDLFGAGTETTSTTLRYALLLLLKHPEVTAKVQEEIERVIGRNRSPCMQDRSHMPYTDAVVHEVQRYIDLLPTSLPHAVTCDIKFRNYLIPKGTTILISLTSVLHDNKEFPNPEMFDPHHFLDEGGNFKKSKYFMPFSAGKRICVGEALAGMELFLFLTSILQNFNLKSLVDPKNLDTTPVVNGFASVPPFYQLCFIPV
Chain of Cytochrome P450 2D6 (Homo sapiens) (P10635 whole entry, looked up): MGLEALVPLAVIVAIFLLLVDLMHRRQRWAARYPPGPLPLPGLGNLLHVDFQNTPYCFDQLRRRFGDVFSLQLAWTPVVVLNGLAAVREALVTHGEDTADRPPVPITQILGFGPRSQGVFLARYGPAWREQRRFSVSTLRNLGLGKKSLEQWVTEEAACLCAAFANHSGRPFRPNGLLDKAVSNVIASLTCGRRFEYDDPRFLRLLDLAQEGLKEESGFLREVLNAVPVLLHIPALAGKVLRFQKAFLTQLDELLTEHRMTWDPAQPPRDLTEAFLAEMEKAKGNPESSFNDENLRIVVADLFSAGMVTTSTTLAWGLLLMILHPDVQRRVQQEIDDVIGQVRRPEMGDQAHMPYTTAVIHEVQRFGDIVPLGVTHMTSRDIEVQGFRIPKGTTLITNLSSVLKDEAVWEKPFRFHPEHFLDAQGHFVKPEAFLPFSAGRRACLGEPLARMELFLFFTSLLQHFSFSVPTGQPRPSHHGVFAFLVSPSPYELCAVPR

CC(Cc1ccccc1)NCc1ccccc1Cl (stereo not drawn)
inactive: outcome [1] | Potency [2] | outcome [3] | outcome [4]
active: Potency [5] 0.155 µM
-7.69%: activity change, negative = inhibition [6]

CCN(CC)CCOC(=O)C(C)(c1ccccc1)c1ccccc1
inactive: outcome [1] | Potency [2] | outcome [3] | outcome [4] | Potency [8]
active: Potency [5] 1.38 µM | Potency [7] 3.89 µM

CCN1CCCC1CNC(=O)C(O)(c1ccccc1)c1ccccc1 (stereo not drawn)
inactive: outcome [1] | Potency [2] | outcome [3] | outcome [4] | Potency [7] | Potency [8] | Potency [9]
active: Potency [5] 3.09 µM

Oc1c(Br)cc(Br)cc1Br
inactive: outcome [1] | Potency [2] | outcome [3] | outcome [4] | Potency [5] | Potency [7] | Potency [8] | Potency [9]

N#Cc1nn(-c2c(Cl)cc(C(F)(F)F)cc2Cl)c(N)c1S(=O)C(F)(F)F (stereo not drawn)
inactive: outcome [1] | Potency [2] | outcome [3] | outcome [4] | Potency [10]
active: Potency [5] 3.89 µM | Potency [7] 3.89 µM | Potency [9] 21.1 µM

CC(Cc1ccc2c(c1)OCO2)NO (stereo not drawn)
active: Potency [5] 61.1 µM | Potency [7] 38.6 µM
inactive: outcome [1] | Potency [2] | outcome [3] | outcome [4] | Potency [8] | Potency [9]

O=C(CCCCl)c1ccc(F)cc1
inactive: outcome [1] | Potency [2] | outcome [3] | outcome [4] | Potency [5] | Potency [7] | Potency [8] | Potency [9]

CC1=C2[C@H]3OC(=O)[C@@H](C)[C@@H]3CC[C@@]2(C)C=CC1=O
inactive: outcome [1] | Potency [2] | outcome [3] | outcome [4] | Potency [5] | Potency [7] | Potency [10] | Potency [8] | Potency [9]

NCc1cccnc1
inactive: outcome [1] | Potency [2] | outcome [3] | outcome [4] | Potency [5] | Potency [7] | Potency [8] | Potency [9]

CCOC(=O)c1ncn2c1CN(C)C(=O)c1c(I)cccc1-2
inactive: outcome [1] | Potency [2] | outcome [3] | outcome [4] | Potency [5] | Potency [7] | Potency [6] | Potency [8] | Potency [9]

O=C(CCl)c1ccc(Cl)cc1Cl
inactive: outcome [1] | Potency [2] | outcome [3] | Potency [5] | Potency [8] | Potency [9]

CC1COC2(c3ccccc3Cl)c3cc(Cl)ccc3NC(=O)CN12 (stereo not drawn)
inactive: outcome [1] | Potency [2] | outcome [3] | Potency [10] | Potency [6]
active: Potency [5] 11 µM | Potency [7] 24.5 µM

O=C(CBr)Nc1ccc(Cl)cc1C(=O)c1ccccc1F
inactive: outcome [1] | Potency [2] | outcome [3] | outcome [4] | Potency [8] | Potency [9]

C[C@]12CC[C@H](O)CC1=CC[C@@H]1[C@@H]2CC[C@]2(C)C(=O)CC[C@@H]12
inactive: outcome [1] | Potency [2] | outcome [3] | outcome [4] | Potency [7] | Potency [10] | Potency [6] | Potency [9]

O=C(N[C@H]1N=C(c2ccccc2F)c2cccc3c2N(CC3)C1=O)c1cc2ccccc2[nH]1
active: Potency [7] 6.92 µM
-28.2%: activity change, negative = inhibition [6]
inactive: outcome [1] | Potency [2] | outcome [4] | Potency [5] | Potency [10]

C=CCOC(Cn1ccnc1)c1ccc(Cl)cc1Cl (stereo not drawn)
inactive: outcome [1] | Potency [2] | outcome [3]
active: Potency [5] 2.88 µM | Potency [7] 0.683 µM | Potency [8] 23.7 µM

C=CCN1CC[C@]23CCCC[C@H]2[C@H]1Cc1ccc(O)cc13
-14.7%: activity change, negative = inhibition [6]
inactive: outcome [1] | Potency [2] | outcome [3] | outcome [4] | Potency [7] | Potency [10] | Potency [8] | Potency [9]

CNC(=O)Oc1cccc2ccccc12
inactive: outcome [1] | Potency [2] | outcome [4] | Potency [5] | Potency [7] | Potency [10] | Potency [6]

Sc1ccccc1Cl
inactive: outcome [1] | Potency [2] | outcome [4] | Potency [5] | Potency [7]

CN1CCC(N(Cc2ccccc2)c2ccccc2)CC1
active: Potency [5] 0.11 µM
inactive: outcome [1] | Potency [2] | outcome [4] | Potency [7]

CCC(OC(C)=O)C(CC(C)NC)(c1ccccc1)c1ccccc1 (stereo not drawn)
active: Potency [5] 18 µM | Potency [8] 24.6 µM | Potency [9] 19.5 µM
inactive: outcome [1] | Potency [2] | outcome [3]

Cc1cccc(Cc2cnc[nH]2)c1C
active: Potency [5] 0.871 µM | Potency [7] 0.123 µM
-1.14%: activity change, negative = inhibition [6]
inactive: outcome [1] | Potency [2] | outcome [4] | Potency [10]

CCC(=O)O[C@H]1CC[C@H]2[C@@H]3CCC4=CC(=O)CC[C@]4(C)[C@H]3CC[C@]12C
active: Potency [5] 16.9 µM | Potency [7] 24.5 µM and 10.7 µM | Potency [8] 23.7 µM
inactive: outcome [1] | Potency [2] | outcome [3] | Potency [10] | Potency [6]

CN1CCc2cc(Cl)c(O)cc2[C@H]2c3ccccc3CC[C@@H]21
inactive: outcome [1] | Potency [2] | outcome [4] | Potency [7]
active: Potency [5] 0.001 µM

C#C[C@]1(O)C=C[C@H]2[C@@H]3CCC4=CC(=O)CC[C@@H]4[C@H]3CC[C@@]21CC
-10.9%: activity change, negative = inhibition [6]
active: Potency [7] 2.75 µM
inactive: outcome [1] | Potency [2] | outcome [3] | outcome [4] | Potency [10]

COc1cc(C[C@@H](C)N)c(OC)cc1Br
active: Potency [5] 25.9 µM
inactive: outcome [1] | Potency [2] | outcome [4] | Potency [7]
